40 compounds from PubChem BioAssay (EPA / NIEHS) can be followed below.

Active and inactive are the calls of the source. The calls were made as follows: active = hit-call score of the fitted dose curve at least 0.9, where 1 is the maximum; inactive = score below 0.9.

Read-out in the test: matrix metalloproteinase-10 (MMP10), MMP10 (gene 4319)
Briefly: LTEA_HepaRG_MMP10: Life Technologies and Expression Analysis (LTEA) Assay for matrix metalloproteinase-10 (MMP10) using HepaRG (AID 2283517). To be noted: mRNA level, 48 h; actives raise or lower the signal. Here is the method:
LTEA_HepaRG is a cell based, multiplexed-readout assay that uses HepaRG, a human liver cell line, with measurements taken at 48 hours after chemical dosing on a 96-well plate.LTEA_HepaRG_MMP10 is one of 102 assay component(s) measured in the LTEA HepaRG cell culture assay. It is a marker of Fibrosis.Data from the assay component LTEA_HepaRG_MMP10 was analyzed into 1 endpoint. This assay endpoint, LTEA_HepaRG_MMP10, was analyzed with bidirectional fitting relative to DMSO as the negative control and baseline of activity. Using a type of inducible reporter, measures of mRNA induction for gain or loss-of-signal activity can be used to understand regulation of transcription factor activity. To generalize the intended target to other relatable targets, this assay endpoint is annotated to the protease intended target family, where the subfamily is matrix metalloproteinase.
A total of 1060 chemcials from the ToxCast library were tested in eight-point concentration-response experiments. Cell culture and cytotoxicity assays were conducted at Thermo Fisher Scientific's Custom Services facility (Madison, WI). A single lot of human HepaRG cells (Thermo Fisher Scientific, Frederick, MD) was used for the cell culture experiments. 96-well format collagen type I coated plates of human HepaRG cells were prepared using established methods. Briefly, cryopreserved HepaRG cells were thawed, plated at a density of approximately 100,000 cells/well in HepaRG Thaw, Plate, and General Purpose media (HPRG770, Thermo Fisher Scientific), and incubated for 48 hours. 0.5% DMSO was selected as vehicle control to balance the requisite need of DMSO in HepaRG cultures to maintain differentiation (for example, baseline metabolism, proportions of hepatocytes vs. cholangiocytes), while enabling further hepatic receptor pathway activation (for example, PXR and CAR) in response to chemical exposure. 48 hours after plating, the culture medium was replaced with HepaRG Serum-Free Incudtion Media. Cells were exposed to each test chemical in duplicate and maintained in CO2 incubators for another 48 hours. Chemical plates were thawed to room temperature and 200x concentrations of treatment groups were prepared. 8-point conentration-reponse curves were made with the highest exposure at 100 uM, followed by half-log dilutions, all in 0.5% DMSO. Each test plate contained variouse controls, induction positive controls (1mM phenobarbital), cytotoxicity positive controls ([…] aflatoxin B1), vehicle controls (0.5% DMSO), and total lysis controls (0.5% DMSO). Cell morphology images were taken using an Essen IncuCyte FLR automated microscope, with six 96-well plates imaged in about 24 minutes. Images were captured and exported and JPEG files. Spent culture media was transfered to black-well plates for the LDH assay, and remaining media was sorted at -80 C for later use. Cells were treated with RLT buffer and frozen until shipped for gene expression analysis. Total RNA was isolated from the cell suspension in 75 uL of Buffer RLT (Qiagen, Germantown, MD 20874) by Quintiles/Expression Analysis (Durham, NC) using a custom isolation procedure. Total RNA from each plate well was transferred to a preamplification plate. Fluidigm's 96.96 Dynamic ArrayTM (Fluidigm, Amsterdam, the Netherlands) technology was used for gene expression analyses by quantitative reverse transcription polymerase chain reaction (qRT-PCR, performed by Quintiles/Expression Analysis, Durham, NC)89. Standard TaqManTM Assays (Applied Biosystems/ThermoFisher Scientific, Foster City, CA) were used to assess the expression of 93 genes selected based on their selectivity and sensitivity to important hepatic receptors known to be modulated by environmental chemicals; importance in human hepatocyte functionality; and hepatotoxicity. […]
For `OC(CCl)CCl`, the result was inactive.
With `OC(Cn1cncn1)(Cn1cncn1)c1ccc(F)cc1F`, the compound was called inactive.
Same read-out and setting: the value for `CC(=O)c1ccccc1` was “inactive”; that for `CCCC(CCC)C(=O)O` was “inactive”; that for `C[C@]12C=CC(=O)C=C1CC[C@H]1[C@@H]3C[C@@H](O)[C@](O)(C(=O)CO)[C@@]3(C)C[C@H](O)[C@@]12F` was “inactive”.
In the case of `Cn1c(=O)c2[nH]cnc2n(C)c1=O`, the result was inactive.
Take `O=C(O)[C@H](O)[C@@H](O)C(=O)O`: the outcome was inactive.
For the compound `O=C(O)c1cccc(C[C@@H]2COc3ccc(OCc4nc5cc(F)ccc5s4)cc3[C@@H]2O)c1`, the result was inactive.
Take `O=S(=O)(O)c1ccc(N=Nc2c(O)ccc3cc(S(=O)(=O)O)ccc23)cc1`: the compound was called inactive.
With `CCCCCOC(C)=O`, the result was inactive.
On the same count and under the same terms, the entry for `OC[C@H]1O[C@@](CO)(O[C@H]2O[C@H](CO)[C@@H](O)[C@H](O)[C@H]2O)[C@@H](O)[C@@H]1O` is “inactive”; for `CCn1nc(C)c2c1C(=O)NCC(c1ccc(O)cc1)=N2` it is “inactive”.
In the case of `C=CN1CCCC1=O`, the compound was classed as inactive.
In the case of `O=C(O)c1ccc2c(c1)nc(C(=O)NC1CCN(C3CC3)CC1)n2Cc1cc(-c2ccc(Cl)s2)on1`, the compound was called inactive.
Consider `COS(C)(=O)=O`, for which the outcome was inactive.
With `c1ccc2cc3ccccc3cc2c1`, the compound was classed as inactive.
As a reminder, the AC50 is the midpoint of the concentration-response curve, whichever way the signal moves. With `COc1cc2c(c(OC)c1OC)-c1ccc(OC)c(=O)cc1[C@@H](NC(C)=O)CC2`, the concentration at half-maximal activity (AC50) is 0.0147 µM (active).
As to `O=C(NO)C1(NS(=O)(=O)c2ccc(Oc3ccc(F)cc3)cc2)CCOCC1`, the compound was called inactive.
Regarding `c1ccc(C(O[C@@H]2CCCN(CCc3ccc4c(c3)OCO4)C2)c2ccccc2)cc1`, the compound was classed as inactive.
Turning to `NC(=O)N(O)[C@@H]1COc2cc(OCc3ccccc3)ccc21`, the compound was called inactive.
Turning to `CCCCCCCC/C=C\CCCCCCCC(=O)OC[C@@H](O)[C@H]1OC[C@H](O)[C@H]1O`, the outcome was inactive.
Still for that read-out and setting: the value for `Cn1cc[nH]c1=S` was “inactive”; that for `CCOc1ccc2[nH]cc(C(=O)NCc3ccccc3)c(=O)c2n1` was “inactive”.
For the compound `C=CCc1cc(S(=O)(=O)c2ccc(O)c(CC=C)c2)ccc1O`, the half-maximal activity concentration (AC50) was 93.2 µM (active).
Regarding `CCCCCCCCN(C)C`, the compound was called inactive.
Regarding `CNC(C)=O`, the compound was classed as inactive.
For the compound `CCCCCCCC1CCC(=O)O1` (stereo not given), the call was inactive.
For the compound `O=C1CN(N=Cc2ccc([N+](=O)[O-])o2)C(=O)N1`, the result was inactive.
As to `NC(=O)N1c2ccccc2C=Cc2ccccc21`, the result was inactive.
As to `CC[C@H](C)C(=O)O[C@H]1C[C@H](O)C=C2C=C[C@H](C)[C@H](CC[C@@H](O)C[C@@H](O)CC(=O)O)[C@H]21`, the compound was called inactive.
As for `NC(=O)NN=Cc1ccc([N+](=O)[O-])o1`, the AC50 was 9.92 µM (active).
In the case of `CC1(C)C(=O)N(Cl)C(=O)N1Cl`, the compound was called inactive.
As to `CCOC(N)=O`, the compound was classed as inactive.
Take `CCCCN1C(=O)[C@@H]([C@H](O)C2CCCCC2)NC(=O)C12CCN(Cc1ccc(Oc3ccc(C(=O)O)cc3)cc1)CC2`: the half-maximal activity concentration (AC50) was 11.9 µM (active).
Consider `CC(C)CC(C)O` (stereo not given), for which the outcome was inactive.
On the same count and under the same terms, the entry for `OCCOCCOCCO` is “inactive”; for `OC[C@H]1O[C@@H]2O[C@H]3[C@H](O)[C@@H](O)[C@@H](O[C@H]4[C@H](O)[C@@H](O)[C@@H](O[C@H]5[C@H](O)[C@@H](O)[C@@H](O[C@H]6[C@H](O)[C@@H](O)[C@@H](O[C@H]7[C@H](O)[C@@H](O)[C@@H](O[C@H]1[C@H](O)[C@H]2O)O[C@@H]7CO)O[C@@H]6CO)O[C@@H]5CO)O[C@@H]4CO)O[C@@H]3CO` it is “inactive”.
For `O=C(O)c1cccc(C(=O)O)c1`, the compound was classed as inactive.
For `O=c1[nH]cnc2c1ncn2[C@H]1CC[C@@H](CO)O1`, the result was inactive.
With `Cc1ncc([C@@H](CCCCCCc2ccc3c(n2)NCCC3)CC(=O)O)cn1`, the result was inactive.
